PTEN del growth = growth suppressors of cells with PTEN tumor suppressor deletion; viability, % at 10 µM; HCT116 PTEN-null viability, CellTiter-Glo, 60 h; stronger effect = lower value; AID 827; 140,000 tested, 1.2% active;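 active = viability at or below a set limit, 4 SD under the median of all tested compounds, cut at about 3.7% in these data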;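 note: PTEN knockout HCT116 line with beta catenin targeted HCT116 as companion control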
Insulin prom inh = TRM-6 insulin promoter activity inhibition | TRM-6 cells (human fetal islet line), insulin promoter-eGFP reporter, imaging; reporter expression induced with tamoxifen | 130,000 tested, 0.9% active | AID 1273 | inhibition, % at 2 µM;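 active = inhibition above the mean plus 3 SD, with well images judged a real hit on visual review, cut at about 60% in these data, passing the limit was not always enough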
bCat KO growth = beta-catenin-lacking colon tumor cell growth suppression; viability, % at 10 µM; HCT116 beta-catenin knockout viability, CellTiter-Glo, 60 h; stronger effect = lower value; 140,000 tested, 1.5% active; AID 818;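 active = viability at or under a set limit, the compound median less 4 SD, cut at about 6% in these data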
p97 inhibitor = human p97 ATPase inhibition; P55072; inhibition, % at 8 µM; recombinant p97 ATPase, Kinase-Glo ATP luminescence, 3 h; 220,000 tested, 0.42% active; in the data active = inhibition above about 15%
L major viab = reduces viability of Leishmania major promastigotes; AID 1063; inhibition, % at 10 µM; 200,000 tested, 9% active; resazurin fluorescence viability; in the data active = inhibition above about 50%;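 note: promastigotes grown with compound for 44 hours at 28 °C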
ROMK primary = modulators of human ROMK potassium channel; Tet-inducible ROMK, thallium flux fluorescence; actives lie on both sides; P48048; 130,000 tested, 2% active; B-score at 10 µM;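 active = signal ratio slope over the read window, or its plate-corrected B-score, at least 3 SD from the plate mean, either direction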;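 note: B-score of the F/F0 ratio slope over 7 to 12 s after thallium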
A number is an active result; 0 = inactive; - = not tested or not shown. Rows were chosen to be rich in hits. Some 10% of all compounds tested hit in one or more screens of this group.

SMILES	PTEN del growth	Insulin prom inh	bCat KO growth	p97 inhibitor	L major viab	ROMK primary
CC(=O)c1ccc(OCC(O)CN2CCN(Cc3ccc4c(c3)OCO4)CC2)cc1 (stereo unspecified)	0	-	0	0	93	-
CC(=O)c1ccccc1OCC(O)CN1CCN(CCN2C(=O)c3cccc4cccc(c34)C2=O)CC1 (stereo unspecified)	-	-	-	0	99	0
O=C(Cc1ccc(-n2c(=O)c3ccccc3n(Cc3ccc(F)cc3)c2=O)cc1)NCC1CCCO1 (stereo unspecified)	0	0	0	0	0	0
O=C(c1ccccc1)c1ccc(OCC(O)CN2CCN(S(=O)(=O)N3CCCCC3)CC2)cc1 (stereo unspecified)	0	0	0	0	0	0
Fc1ccc(C(c2nnnn2C2CCCCC2)N2CCCC2)cc1 (stereo unspecified)	-	-	-	0	0	0
CC(=O)c1ccc(NC(=O)COC(=O)CCc2ccc(S(=O)(=O)N3CCOCC3)cc2)cc1	-	-	-	0	-	-
C/C(=N\NC(=O)c1cccc(C)c1)c1cccc(NC(=O)c2ccco2)c1	0	-	0	0	83	0
FC(F)(F)c1nnc2c(Sc3ccc(Cl)cc3)nc3ccccc3n12	0	0	2.8	0	0	-
O=[N+]([O-])c1ccc(O)c(/C=N/Nc2nc3ccccc3[nH]2)c1	0	0	4.2	0	100	0
CC1=NC(C)(C)Cc2ccccc21	0	0	0	0	0	-
COc1ccc(C2C(C#N)=C(N)Oc3c2sc2nc(C)cc(C)c32)cc1 (stereo unspecified)	0.6	0	0.9	0	100.5	0
C/C(=N\Nc1nc2ccccc2[nH]1)c1ccc2c(c1)OCO2	-	-	-	0	101	0
Cc1ccc(CSc2sc(C(=O)c3ccccc3)c(N)c2C#N)cc1	0	0	0	0	0	-
Cc1cccc2c(N=Nc3ccc(S(=O)(=O)Nc4ccc(Cl)cc4)cc3[N+](=O)[O-])c(O)[nH]c12	-	0	-	0	53	0
CCOc1ccc(N2C(=O)CC(N(CCc3ccc(OC)c(OC)c3)C(=O)/C=C/C(=O)O)C2=O)cc1 (stereo unspecified)	-	-	-	0	-	-
CCCN(CCC)CCNC(=O)c1cc2c(=O)n(C)c3ccccc3c2n1C	0	-	0	0	0	-
Cc1ccc2c(Cl)c(C)c(N3CCCC3)nc2n1	0	77	0	0	0	-
O=C(C[n+]1cc(-c2ccc(Cl)c(Cl)c2)n2c1CCC2)N1c2ccccc2Sc2ccccc21	0	0	0	0	54	0
Cc1nn(-c2ccccc2)c(Cl)c1CN(C(=O)CCl)c1cccc2ccccc12	1.4	0	1.8	0	99	0
CCc1cc(CNC(=O)CCc2nnc(CCCc3ccccc3)o2)on1	-	-	-	0	0	0
COc1ccc(C(=O)NCC(c2cccnc2)N2CCN(c3ccc(F)cc3)CC2)cc1OC (stereo unspecified)	0	-	0	0	96.6	-
CC(C)(C)NC(=O)C(=O)NNC(=O)c1cccc(F)c1	-	-	-	0	0	0
CC1=NN(c2ccc(C)cc2)C(=O)/C1=C\C=C\c1ccccc1	3.0	0	3.1	0	100	0
C(=N\c1nc2ccccc2n1CCN1CCCCC1)/c1cccs1	0	0	0	0	53	0
c1ccc(SCCOCCN2CCc3ccccc3C2)cc1	0	0	0	0	90	0
SMILES	PTEN del growth	Insulin prom inh	bCat KO growth	p97 inhibitor	L major viab	ROMK primary
Cn1c(=O)c2c(ncn2CC(O)CNc2ccc(F)cc2)n(C)c1=O (stereo unspecified)	-	-	-	0	-	-
Cc1cc(C(=O)NCCCN2CC(C)CC(C)C2)n(-c2ccccc2)n1 (stereo unspecified)	0	-	0	0	0	-
Cc1ccc(OCC(=O)N(Cc2ccccc2)C2CCS(=O)(=O)C2)c([N+](=O)[O-])n1 (stereo unspecified)	0	-	0	0	0	-
Cc1ccc(-n2c(=O)c3c(n4cnnc24)-c2ccccc2CC32CCCCC2)cc1	0	0	0	0	96	0
O=c1[nH]n2c(=O)c3c([nH]c2c1N=Nc1cccc(C(F)(F)F)c1)CCCC3	0	0	0	0	0	0
CCN1C(=O)C(C)S/C1=N\S(=O)(=O)c1ccc(Cl)s1 (stereo unspecified)	0	-	0	0	0	0
CC(=O)Nc1ccc(NC(=O)COC(=O)C2(c3ccc(Cl)cc3)CCCC2)cc1	0	0	0	0	74	0
NC(=O)CSc1nnc(SCc2ccc(F)cc2)s1	-	0	-	0	0	0
Oc1ccccc1CNc1cccc2cccnc12	-	-	-	0	0	0
CCN(CC)CCCOC(=O)C(c1ccccc1)c1ccccc1	-	-	-	0	86	0
CCN(CC)S(=O)(=O)c1ccc(C(=O)Nc2cc3oc4ccccc4c3cc2OC)cc1	0	0	0	0	0	0
C=CCc1cc(Cl)ccc1OCCCNC(C)C	0	-	0	0	100	-
Cc1nn(C2CCS(=O)(=O)C2)c(Cl)c1/C=C/C(=O)OCC(=O)Nc1ccccc1[N+](=O)[O-] (stereo unspecified)	-	-	-	0	0	0
Cc1cc(C)nc(NS(=O)(=O)c2ccc(NC(=O)c3ccc(S(=O)(=O)N4CCOCC4)cc3)cc2)n1	0	-	0	0	0	-
CN1C(=O)CC(N2CCN(CCN=CC3=C(O)CC(C)(C)CC3=O)CC2)C1=O (stereo unspecified)	0	-	0	0	0	0
CCc1ccc(NC(=O)N(Cc2cccnc2)Cc2ccco2)cc1	0	0	0	0	90	-
COc1ccc(O)c(CNn2c(-c3ccc(Br)cc3)nc3ccccc3c2=O)c1	-	0	-	0	0	-
Nc1c(S(=O)(=O)c2ccccc2)csc1C(=O)O	-	-	-	0	0	0
O=C(N/N=C/c1ccccc1OCc1ccccc1)c1cccnc1	0	0	0	0	75	0
COc1ccc(-c2nnc(SCc3nnc(-c4ccc(Cl)cc4)o3)n2-c2ccccc2)cc1	0	0	0	0	89	-
Cc1cccc(-c2nnc3n2N=C(c2ccccc2)CS3)c1	0	-	0	0	0	0
CCS(=O)(=O)c1nc(S(=O)(=O)c2ccc(Cl)cc2)c(N2CCc3ccccc3C2)s1	0	0	0	0	51	0
CC(c1ccccc1F)n1cc(C(=O)NCCCc2nc3ccccc3[nH]2)nn1 (stereo unspecified)	-	-	-	0	0	0
CC1CCN(S(=O)(=O)c2ccc(S(=O)(=O)N3CCCN(Cc4ccccc4)C3)cc2)CC1	-	0	-	0	86.3	-
COc1ccc(Nc2nc(N)nc(CN3CCC(Cc4ccccc4)CC3)n2)cc1	0	0	0	0	87	-
SMILES	PTEN del growth	Insulin prom inh	bCat KO growth	p97 inhibitor	L major viab	ROMK primary
C/C(=N\NC(=O)c1cccc(Cl)c1)c1cccc(NC(=O)c2ccco2)c1	0	0	0	0	0	-
O=C(NC1CCCCC1)C(c1ccncc1)N(Cc1ccccc1)C(=O)c1ccc(-c2ccccc2)[nH]1 (stereo unspecified)	0	0	0	0	99	-
COc1cc(C(=O)OCC(=O)NC(=O)C2CCCCC2)ccc1OC(F)F	-	-	-	0	0	0
CN1CCN(c2nc(-c3cccs3)nc3ccccc23)CC1	0	0	0	0	0	0
O/N=C/c1ccc(OCc2ccccc2)c(Cl)c1	0	0	0	0	0	0
CCOc1ccc2nc(NC(=O)Cn3[nH]c(=O)c4ccccc4c3=O)sc2c1	-	-	-	0	-	-
Cc1cccc(CN2CCCC(C(=O)N3CCc4ccccc4C3)C2)c1 (stereo unspecified)	0	0	0	0	95	0
COc1ccc(C(NC(C)=O)c2ccc3cccnc3c2O)c(OC)c1 (stereo unspecified)	2.5	-	3.7	-	-	-

Bioassay records (PubChem)
